Measured values taken from PubChem BioAssay (Tox21).
Results filed as inconclusive are left out. The source made the active and inactive calls. Unless noted, the call rests on the fitted dose curve.

Assays:
[1] = target: Estrogen receptor beta (Homo sapiens) (UniProt Q92731); assay: qHTS assay to identify small molecule agonists of the estrogen receptor beta (ER-beta) signaling pathway (AID 1259377; active means well fitted activation curve with a large enough effect in the signal ratio in the repeat runs, not every such curve was filed as active; the % refers to the signal ratio)
In short: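 HEK293T ER-beta-UAS-bla; 2% charcoal-stripped FBS; cells pre-incubated 6 hr, compound 16 hr, 37C/5% CO2; LiveBLAzer B/G FRET substrate 2 h RT; fluorescence intensity read.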

[2] = target: Estrogen receptor beta (Homo sapiens) (UniProt Q92731); assay: qHTS assay to identify small molecule antagonists of the estrogen receptor beta (ER-beta) signaling pathway (AID 1259378; active means well fitted inhibition curve with a large enough effect in the signal ratio in the repeat runs, not every such curve was filed as active; the % refers to the signal ratio; further: potency means the concentration at half of the fitted maximal effect)
In short: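 Antagonist mode: compounds added to beta-lactamase reporter HEK293T ER-beta-UAS cells stimulated with E2 (1nM final), 16 hr at 37C. LiveBLAzer B/G FRET substrate, 2 hours room temperature, fluorescence read-out.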

[3] = qHTS assay to identify small molecule agonists of the androgen receptor (AR) signaling pathway in the presence of an antagonist - cell viability counter screen (AID 1259379; active means well fitted curve in the direction sought with a large enough effect in the repeat runs; an effect the other way counts as inactive or inconclusive;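 further: MDA-kb2 human breast cancer cells carrying an MMTV luciferase reporter; series mostly up to about 92 µM; nearly all actives have a fitted effect of over 25% in size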)
In short: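 Cytotoxicity is assessed by CellTiter-Fluor in MDA-kb2 cells carrying an MMTV-driven luciferase reporter. Cells receive 3.0uM nilutamide plus compounds at 15 concentrations and incubate 16 hr at 37C without CO2 before fluorescence reading.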

[4] = qHTS assay to identify small molecule agonists of the estrogen receptor beta (ER-beta) signaling pathway - cell viability counter screen (AID 1259380; active means well fitted curve in the direction sought with a large enough effect in the repeat runs; an effect the other way counts as inactive or inconclusive; further: nearly all actives have a fitted effect of over 30% in size; further: potency means the concentration at half of the fitted maximal effect)
In short: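 Cytotoxicity is measured in parallel with the reporter screen: after 16 hr compound exposure at 37C and a 2 hr LiveBLAzer step, CellTiter-Glo is added to the same ER-beta-UAS-bla HEK293T wells and luminescence read after 30 min.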

[5] = qHTS assay to identify small molecule antagonists of the estrogen receptor beta (ER-beta) signaling pathway - cell viability counter screen (AID 1259382; active means well fitted curve in the direction sought with a large enough effect in the repeat runs; an effect the other way counts as inactive or inconclusive;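 further: HEK293T cells carrying ER-beta-UAS-bla reporter stimulated with estradiol; series mostly up to about 92 µM; nearly all actives have a fitted effect of over 55% in size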)
In short: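 Cytotoxicity counter screen multiplexed with the beta-lactamase antagonist assay: GripTite HEK293T ER-beta-bla cells were treated 16 hr with test chemicals in the presence of 1nM 17-beta-estradiol, and viability was measured by CellTiter-Glo.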

[6] = target: Estrogen receptor (Homo sapiens) (UniProt P03372); assay: qHTS assay to identify small molecule agonists of the estrogen receptor alpha (ER-alpha) signaling pathway in the presence of an antagonist (AID 1259383); further: nearly all actives have a fitted effect of over 15% in size; further: potency means the concentration at half of the fitted maximal effect; on activation: top concentration of the series differs between compounds
In short: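 Agonist-mode confirmation in the presence of the ER antagonist ICI-182,780 at 10.0nM final. Breast-derived VM7Luc4E2 reporter cells were exposed to compounds for 22hr, and ERE-driven luciferase was quantified by luminescence.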

[7] = qHTS assay to identify small molecule agonists or antagonists of the thyroid stimulating hormone receptor (TSHR) signaling pathway - wild type cell line counter screen (AID 1259384)
In short: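 Counter screen in untransfected Hek293: compounds (15-point titration, triplicate) plus phosphodiesterase inhibitor Ro20-1724 added after 18 h plating; 30 min RT. Intracellular cAMP via competitive d2/cryptate immunoassay, 1 h incubation.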

[8] = target: Thyrotropin receptor (Homo sapiens) (UniProt P16473); assay: qHTS assay to identify small molecule antagonists of the thyroid stimulating hormone receptor (TSHR) signaling pathway (AID 1259385); further: nearly all actives have a fitted effect of over 20% in size; further: potency means the concentration at half of the fitted maximal effect
In short: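 Antagonist mode: compound-treated TSHR-expressing HEK293 cells were stimulated with 1.5 ng/mL TSH (final) in presence of Ro20-1724 for 30 min at RT. HTRF cAMP detection after 1 h; each compound tested at 15 concentrations, triplicate.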

[9] = qHTS assay to identify small molecule antagonists of the sonic hedgehog signaling (Shh) pathway (AID 1259369); further: nearly all actives have a fitted effect of over 45% in size; further: potency means the concentration at half of the fitted maximal effect
In short: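 Cells are plated and held 4hr at 37 C, compounds (DMSO) are pinned in, conditioned medium is added to stimulate the pathway, and after 24hr luciferase reagent is added for 30min before luminescence is read.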

[10] = target: Androgen receptor (Homo sapiens) (UniProt P10275); assay: qHTS assay to identify small molecule agonists of the androgen receptor (AR) signaling pathway in the presence of an antagonist (AID 1259381); further: nearly all actives have a fitted effect of over 15% in size; further: potency means the concentration at half of the fitted maximal effect
In short: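 Agonist-mode confirmation screen: human MDA-kb2 cells stably expressing luciferase under an MMTV promoter bearing AR and GR response elements, co-treated with 3.0uM nilutamide (final). Luminescence measured after 16hr compound incubation.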

Measured: Potency

Estrogen receptor beta (Homo sapiens), sequence (Q92731 whole entry, looked up): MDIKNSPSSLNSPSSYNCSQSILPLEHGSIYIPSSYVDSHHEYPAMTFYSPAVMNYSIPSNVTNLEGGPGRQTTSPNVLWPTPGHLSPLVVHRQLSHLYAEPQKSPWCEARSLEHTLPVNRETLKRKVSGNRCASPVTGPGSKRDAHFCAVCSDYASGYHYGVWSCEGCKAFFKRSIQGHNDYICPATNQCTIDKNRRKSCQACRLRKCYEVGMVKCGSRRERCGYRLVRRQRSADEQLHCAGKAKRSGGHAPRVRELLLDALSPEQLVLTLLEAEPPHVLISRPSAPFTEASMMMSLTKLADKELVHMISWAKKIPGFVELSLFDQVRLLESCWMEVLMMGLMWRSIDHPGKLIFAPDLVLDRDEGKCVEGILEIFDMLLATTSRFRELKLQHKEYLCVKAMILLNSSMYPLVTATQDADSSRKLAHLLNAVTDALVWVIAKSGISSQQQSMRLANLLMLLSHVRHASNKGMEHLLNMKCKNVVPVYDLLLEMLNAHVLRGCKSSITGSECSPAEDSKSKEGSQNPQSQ
Estrogen receptor (Homo sapiens), sequence (P03372 whole entry, looked up): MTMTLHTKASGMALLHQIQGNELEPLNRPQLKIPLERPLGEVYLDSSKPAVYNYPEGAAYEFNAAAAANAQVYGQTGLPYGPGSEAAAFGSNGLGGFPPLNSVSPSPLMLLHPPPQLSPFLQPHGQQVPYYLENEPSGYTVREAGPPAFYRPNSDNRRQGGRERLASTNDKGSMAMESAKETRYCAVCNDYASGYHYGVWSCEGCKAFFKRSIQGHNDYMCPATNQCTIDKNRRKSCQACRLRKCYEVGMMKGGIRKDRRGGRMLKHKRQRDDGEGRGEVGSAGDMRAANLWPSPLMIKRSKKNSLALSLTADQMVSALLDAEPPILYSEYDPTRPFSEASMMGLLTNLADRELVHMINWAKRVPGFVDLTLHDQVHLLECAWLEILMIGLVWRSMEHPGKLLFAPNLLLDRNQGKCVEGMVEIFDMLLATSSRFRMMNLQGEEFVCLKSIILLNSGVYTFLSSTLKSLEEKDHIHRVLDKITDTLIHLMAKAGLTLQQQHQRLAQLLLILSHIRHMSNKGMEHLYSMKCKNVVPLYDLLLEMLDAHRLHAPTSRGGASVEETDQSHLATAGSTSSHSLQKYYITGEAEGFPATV
Androgen receptor (Homo sapiens), sequence (P10275 whole entry, looked up): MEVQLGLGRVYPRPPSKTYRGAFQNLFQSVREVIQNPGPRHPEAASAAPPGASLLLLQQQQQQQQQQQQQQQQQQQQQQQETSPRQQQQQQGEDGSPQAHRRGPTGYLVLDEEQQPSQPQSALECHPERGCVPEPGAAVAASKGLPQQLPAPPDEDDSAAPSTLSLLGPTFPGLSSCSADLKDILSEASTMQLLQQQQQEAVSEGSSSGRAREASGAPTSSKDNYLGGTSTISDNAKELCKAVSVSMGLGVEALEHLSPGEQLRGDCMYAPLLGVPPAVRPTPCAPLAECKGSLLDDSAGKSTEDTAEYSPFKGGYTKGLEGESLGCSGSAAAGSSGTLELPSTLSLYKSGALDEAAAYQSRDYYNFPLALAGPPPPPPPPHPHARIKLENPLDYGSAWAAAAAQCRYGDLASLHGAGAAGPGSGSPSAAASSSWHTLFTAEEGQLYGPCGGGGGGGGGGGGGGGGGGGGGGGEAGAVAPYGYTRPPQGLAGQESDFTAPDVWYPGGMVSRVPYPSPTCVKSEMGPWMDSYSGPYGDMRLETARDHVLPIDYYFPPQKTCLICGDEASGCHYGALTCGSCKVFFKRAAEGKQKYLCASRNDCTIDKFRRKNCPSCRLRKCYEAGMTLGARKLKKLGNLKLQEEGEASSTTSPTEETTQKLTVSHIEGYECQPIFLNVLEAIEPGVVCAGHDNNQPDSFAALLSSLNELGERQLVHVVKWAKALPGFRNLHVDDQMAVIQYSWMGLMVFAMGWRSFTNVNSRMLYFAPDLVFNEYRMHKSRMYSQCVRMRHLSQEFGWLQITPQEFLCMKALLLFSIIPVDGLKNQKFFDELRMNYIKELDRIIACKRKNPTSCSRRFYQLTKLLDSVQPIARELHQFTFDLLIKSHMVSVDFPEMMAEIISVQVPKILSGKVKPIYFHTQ
Thyrotropin receptor (Homo sapiens), sequence (P16473 whole entry, looked up): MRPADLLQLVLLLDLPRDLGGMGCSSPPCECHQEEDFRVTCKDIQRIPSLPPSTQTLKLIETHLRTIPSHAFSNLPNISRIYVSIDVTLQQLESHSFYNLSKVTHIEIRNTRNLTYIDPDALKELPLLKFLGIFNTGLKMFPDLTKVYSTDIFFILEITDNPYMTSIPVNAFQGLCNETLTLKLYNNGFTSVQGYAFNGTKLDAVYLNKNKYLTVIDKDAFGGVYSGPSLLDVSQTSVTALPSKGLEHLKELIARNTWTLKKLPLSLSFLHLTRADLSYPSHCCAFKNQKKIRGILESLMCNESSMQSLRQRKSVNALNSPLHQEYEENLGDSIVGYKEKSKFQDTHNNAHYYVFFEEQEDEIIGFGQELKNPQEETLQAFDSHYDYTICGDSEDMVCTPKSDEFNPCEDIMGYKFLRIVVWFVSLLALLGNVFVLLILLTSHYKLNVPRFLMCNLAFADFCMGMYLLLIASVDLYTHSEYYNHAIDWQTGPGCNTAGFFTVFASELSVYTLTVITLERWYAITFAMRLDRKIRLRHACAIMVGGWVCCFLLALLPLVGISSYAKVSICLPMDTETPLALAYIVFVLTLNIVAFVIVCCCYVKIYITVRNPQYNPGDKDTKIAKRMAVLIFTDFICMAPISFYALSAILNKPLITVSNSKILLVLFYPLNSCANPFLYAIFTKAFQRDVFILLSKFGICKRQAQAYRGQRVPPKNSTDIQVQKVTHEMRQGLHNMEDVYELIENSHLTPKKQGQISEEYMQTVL

Brc1cc(-c2ccc(Br)c(Br)c2Br)cc(Br)c1Br
not listed: [9] | [10]
inactive: all other assays above

CCCCCCCCCCOS(=O)(=O)O
inactive: [9] | [3] | [5] | [6] | [7] | [8]

CC(COc1ccc(C(C)(C)C)cc1)OS(=O)OCCCl (configuration not stated)
inactive: [5] | [6] | [7] | [8]
active: [9] 1.94 µM

N#C/C(=C1\SCC(c2ccccc2Cl)S1)n1ccnc1 (configuration not stated)
inactive: [1] | [2] | [4] | [5] | [7] | [8]

CC(C)C(=O)O
inactive: [9] | [4] | [5] | [6]

O=C(O)c1c(O)c(-c2ccccc2)nc2ccccc12
inactive: [9] | [3] | [6] | [7] | [8]

CCCCCCCC/C=C\CCCCCCCC(=O)OC(CO)CO
inactive: [1]

OC/C(Br)=C(\Br)CO
inactive: [9] | [4] | [5] | [6] | [7]

O=c1[nH]c2ccc(S(=O)CCN3CCC(Cc4ccc(F)cc4)CC3)cc2o1 (configuration not stated)
inactive: [9] | [4] | [5] | [6] | [7] | [8]

COC(=O)CC(=O)C(C)(C)C
inactive: [9] | [3] | [6] | [7] | [8]

Nc1ccc(Cl)cc1[N+](=O)[O-]
inactive: [9] | [4] | [5] | [6] | [7] | [8]

CC1=CC(O)CC(C)(C)C1 (configuration not stated)
inactive: [9] | [4] | [5] | [6] | [7] | [8]

CC(=O)[C@H]1CC[C@H]2[C@@H]3C[C@H](C)C4=CC(=O)CC[C@]4(C)[C@H]3[C@@H](O)C[C@]12C
active: [10] 0.0841 µM
inactive: [1] | [3] | [4] | [5] | [7]

C=CCNc1nc(NCC=C)nc(N2CCN(C(c3ccc(F)cc3)c3ccc(F)cc3)CC2)n1
active: [8] 9.44 µM
inactive: [9] | [10] | [5] | [6] | [7]

COc1cc2c(N3CCN(C(=O)Nc4ccc(OC(C)C)cc4)CC3)ncnc2cc1OCCCN1CCCCC1
active: [4] 18.8 µM
inactive: [10] | [5] | [6] | [7] | [8]

CC(=O)Oc1ccc(C(=C2CCCCC2)c2ccc(OC(C)=O)cc2)cc1
active: [2] 0.0106 µM | [6] 2.37 µM
inactive: [3] | [5] | [7] | [8]

NC(=O)N(O)[C@@H]1C=C[C@H](Oc2cccc(Oc3ccc(F)cc3)c2)C1
inactive: [4] | [5] | [7] | [8]

Cc1nc2ccccn2c(=O)c1CCN1CCC(C(=O)c2ccc(F)cc2)CC1
inactive: [1] | [3] | [5] | [6]

COc1ccc(C(=O)c2cccc(O)c2)c(OC)c1
inactive: [3] | [4] | [10] | [5]

NC(=O)Nc1ccc(Cl)c(Cl)c1
inactive: [3] | [4] | [5] | [7] | [8]

O=C(c1ccc(O)cc1)c1ccc(Cl)cc1
inactive: [4] | [5]

O=C(CCCN1CCC(O)(c2ccc(Br)cc2)CC1)c1ccc(F)cc1
active: [4] 23.7 µM
inactive: [3] | [6] | [7]

CCOC(=O)N1CCC(n2c(=O)[nH]c3cc(Cl)ccc32)CC1
not listed: [2] | [3] | [9]
inactive: all other assays above

O=C(CCCN1CCN(c2ccc(F)cc2)CC1)NC1c2ccccc2CSc2ccccc21 (configuration not stated)
inactive: [1] | [3] | [6] | [7]

O=C(Nc1ccc([N+](=O)[O-])cc1)Nc1ccc([N+](=O)[O-])cc1
inactive: [5] | [7]

C[C@]12CCC(=O)C=C1C=C[C@@H]1[C@@H]2CC[C@@]2(C)[C@H]1CC[C@@]21CCC(=O)O1
inactive: [3] | [4] | [5] | [6] | [7] | [8]

CO[Si](C)(OC)OC
inactive: [3] | [4] | [5] | [6] | [7] | [8]

CCc1c2c(nc3ccc(OC(=O)N4CCC(N5CCCCC5)CC4)cc13)-c1cc3c(c(=O)n1C2)COC(=O)[C@]3(O)CC
inactive: [3] | [4] | [5] | [6] | [7]

Nc1ccc(C(=O)OCCCOC(=O)c2ccc(N)cc2)cc1
inactive: [6]
active: [4] 17.2 µM

C=CCOC(=O)/C=C\C(=O)OCC=C
inactive: [4] | [10] | [5] | [6] | [7] | [8]

C/C=C/C=C/CCCCCCCO
inactive: [5] | [6] | [7] | [8]

Cc1ccc(S)cc1
inactive: [1] | [5] | [6] | [7] | [8]
